Experimental data: PubChem BioAssay (NCATS)
Values without a mark were called inactive. Inconclusive results are not listed. Activity calls are given as the source filed them. Unless noted, the call rests on the fitted dose curve; in most records, active means well fitted curve in either direction with a large enough effect (not every such curve was filed as active); inconclusive means small, poorly fitted or top-dose-only effect, or another doubt; inactive means flat fitted curve, though single readings scatter.

Tests used:
[1] = molecular target: Lysosomal acid glucosylceramidase (Homo sapiens) (UniProt P04062); test: Glucocerebrosidase-p2 (AID 348; in the data active means potency below about 10 µM; further: potency means the concentration at half of the fitted maximal effect); conditions: purified GBA, blue fluorogenic substrate, 40 min
Outline: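 Compounds titrated from 0.6 nM upwards against 0.2 nM enzyme in pH 5.9 citric acid/KH2PO4, taurocholate, tween-20; blue fluorogenic substrate 80 uM, 40 min room temperature, stopped and read Ex 365/Em 440 for AC50.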

[2] = AP1 Signaling Pathway (AID 357); conditions: ME-180 AP-1-bla reporter, EGF-induced, beta-lactamase ratio, 5 h; at 7.69 µM (top of the series) unless noted;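 further: ME-180 reporter cells stimulated with EGF at its EC50 level; on the % scale 0 is the no-effect control and ±100 the full control effect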
Outline: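 Titration-series screen for positive or negative modulators of EC50 EGF-induced signaling in ME-180 cells carrying an AP-1-driven beta-lactamase reporter. After 5 hours at 37 degrees Celsius, CCF4 460nm/530nm emission ratio gave %Activity; AC50 values derived.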

[3] = NFAT Signaling Pathway (AID 444); conditions: Jurkat NFAT-bla M1, carbachol, beta-lactamase ratio, 5 h; at 7.69 µM (top of the series) unless noted;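 further: carbachol stimulus at about its EC50 of 1 µM final; on the % scale 0 is the no-effect control and ±100 the full control effect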
Outline: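 Jurkat cells with NFAT-driven β-lactamase reporter and co-expressed M1 receptor, stimulated with carbachol (final 1 uM, ~EC50), compound titration, 5 h at 37 °C. CCF4 loaded 1 h at RT; 460/530 nm ratio gave %activity and AC50.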

[4] = Stat Signaling Pathway (AID 446); conditions: ME-180 SIE beta-lactamase reporter, IL-6 stimulated, 5 h; at 7.69 µM (top of the series) unless noted;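 further: ME-180 cervical cancer cells given 40 pM IL-6 alongside compound; SIE-controlled beta-lactamase reporter measured as 460/530 nm FRET emission ratio; on the % scale 0 is the no-effect control and ±100 the full control effect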
Outline: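 Reporter line: ME-180 cervical carcinoma, SIE-beta-lactamase. Treatment: compound with 40 pM IL-6, 5 hrs, 37 C, in low-serum OPTI-MEM with 10 mM HEPES pH 7.3. Detection: 460/530 nm fluorescence.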

[5] = molecular target: Glucocorticoid receptor (Homo sapiens) (UniProt P04150); test: GR-GFP Redistribution (AID 450;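 active means compounds whose dose series gives a full or clear partial fitted curve of increased nuclear translocation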; further: potency means the concentration at half of the fitted maximal effect); conditions: U2OS GR-GFP nuclear translocation, laser cytometry, 2 h
[6] = molecular target: Glucocorticoid receptor (Homo sapiens) (UniProt P04150); test: GR-EFC Redistribution (AID 451; calls by dose curve; further: potency means the concentration at half of the fitted maximal effect); conditions: CHO-K1 GR-EFC translocation, beta-gal luminescence, 2 h
Outline: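 CHO-K1 cells expressing nuclear EA and GR-ED fragments of b-gal; compounds titrated up to 46 uM final, 2 h at 37 C. GR nuclear translocation read as complemented b-gal luminescence after 1 h RT detection.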

[7] = molecular target: Mitogen-activated protein kinase 10 (Mus musculus) (UniProt Q61831); test: JNK3 AlphaScreen Assay (AID 530); conditions: JNK3 lysate, c-Jun phosphorylation; series mostly up to 57.1 µM;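 further: kinase came from lysate of stimulated human HepG2 cells; signal reports phosphorylation of biotinylated GST-cJun 1-79 at Ser73 with 10 µM ATP; on the % scale 0 is the no-effect control and ±100 the full control effect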
Outline: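 qHTS format: compounds tested as titrations against IL-1beta/TNF-alpha-activated HepG2 lysate JNK3 with biotin-GST-cJun substrate and 10 uM ATP at room temperature. Loss of anti-phospho-cJun AlphaScreen signal indicates inhibition.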

[8] = molecular target: Cytochrome P450 3A4 (Homo sapiens) (UniProt P08684); test: qHTS Assay for Activators of Cytochrome P450 3A4 (AID 885; active means well fitted curve in the direction sought with a large enough effect; an effect the other way counts as inactive or inconclusive; further: nearly all actives have a fitted effect of over 65% in size); conditions: recombinant CYP3A4, Luciferin-PPXE luminescence, 60 min; series mostly up to 57.1 µM
Outline: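 Signal was normalized against complete inhibition by 57 uM ketoconazole. The reaction used 20nM CYP3A4 with 25uM Luciferin-PPXE, 10-min compound preincubation and a 60-min NADPH-supported step at RT.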

[9] = Primary qHTS for small molecule stabilizers of the endoplasmic reticulum resident proteome: Secreted ER Calcium Modulated Protein (SERCaMP) assay (AID 1508630; active means well fitted curve in the direction sought with a large enough effect; an effect the other way counts as inactive or inconclusive; further: on the % scale 0 is the no-effect control and ±100 the full control effect); conditions: SH-SY5Y GLuc-SERCaMP (Gaussia luciferase released on ER calcium loss) secretion, thapsigargin, luminescence; series mostly up to 38.4 µM
Outline: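 GLuc-SERCaMP-expressing SH-SY5Y cells, pretreated 16 h with compound, are challenged with thapsigargin to empty ER calcium stores; after 4 h, coelenterazine is added directly to the medium and luminescence is imaged.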

[10] = molecular target: Cytochrome P450 3A4 (Homo sapiens) (UniProt P08684); test: qHTS Assay for Inhibitors and Substrates of Cytochrome P450 3A4 (AID 884; active means well fitted curve in the direction sought with a large enough effect; an effect the other way counts as inactive or inconclusive; further: potency means the concentration at half of the fitted maximal effect; nearly all actives have a fitted effect of over 50% in size); conditions: recombinant CYP3A4, Luciferin-PPXE luminescence; series mostly up to 57.1 µM
Outline: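 20 nM human CYP3A4 with 25 uM Luciferin-PPXE (at KM) in 200 mM KPO4, preincubated 10 min with compound; NADPH regeneration started a 60 min RT reaction. Luciferin detected by luminescence, normalized to 57 uM ketoconazole as full inhibition.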

[11] = molecular target: 3',5'-cyclic-AMP phosphodiesterase 4B (Homo sapiens) (UniProt Q07343); test: qHTS Assay for Inhibitors of PDE-IV (AID 607; active means well fitted activation curve with a large enough effect in the main read-out, with a control signal flat, not every such curve was filed as active; further: % of control where 0% means no effect); conditions: HEK293 ACTOne CNG channel cells, membrane potential fluorescence; series mostly up to 22.9 µM
Outline: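 Cell-based read-out of cAMP via a modified cyclic nucleotide-gated channel and membrane potential dye (535/590 nm) in HEK293 cells expressing PDE4 endogenously. Compounds tested up to 22.9 uM final; 100 uM RO 20-1724 reference.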

[12] = qHTS Assay for Identification of Small Molecule Agonists for Hypoxia Response Element Signaling Pathway (AID 914; active means well fitted activation curve with a large enough effect in the signal ratio, with a control signal flat, not every such curve was filed as active; the % refers to the signal ratio; further: potency means the concentration at half of the fitted maximal effect); conditions: ME-180 HRE-bla reporter, beta-lactamase ratio, CoCl2, 17 h; activation: stronger effect = higher value
Outline: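 ME-180 cells carrying an HRE-driven beta-lactamase reporter were treated with compounds in a titration series plus an EC50 level of CoCl2 for 17 h at 37 degrees Celsius; CCF4 readout as the 460nm/530nm ratio gave AC50 values.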

Lysosomal acid glucosylceramidase (Homo sapiens), sequence (P04062 whole entry, looked up): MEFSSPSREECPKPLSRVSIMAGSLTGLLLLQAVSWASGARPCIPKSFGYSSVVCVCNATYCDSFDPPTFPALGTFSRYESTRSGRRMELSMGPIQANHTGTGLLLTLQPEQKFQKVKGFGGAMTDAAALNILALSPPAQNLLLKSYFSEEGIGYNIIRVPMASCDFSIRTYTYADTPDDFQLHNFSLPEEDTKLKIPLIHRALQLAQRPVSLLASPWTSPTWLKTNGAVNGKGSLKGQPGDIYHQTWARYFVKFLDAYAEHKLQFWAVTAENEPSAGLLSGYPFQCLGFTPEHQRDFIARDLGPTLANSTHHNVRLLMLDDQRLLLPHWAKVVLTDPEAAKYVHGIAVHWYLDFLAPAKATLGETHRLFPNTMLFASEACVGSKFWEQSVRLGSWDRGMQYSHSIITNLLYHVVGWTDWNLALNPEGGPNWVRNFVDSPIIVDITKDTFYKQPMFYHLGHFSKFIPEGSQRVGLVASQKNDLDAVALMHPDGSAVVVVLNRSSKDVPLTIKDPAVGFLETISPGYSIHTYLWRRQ
Cytochrome P450 3A4 (Homo sapiens), sequence (P08684 whole entry, looked up): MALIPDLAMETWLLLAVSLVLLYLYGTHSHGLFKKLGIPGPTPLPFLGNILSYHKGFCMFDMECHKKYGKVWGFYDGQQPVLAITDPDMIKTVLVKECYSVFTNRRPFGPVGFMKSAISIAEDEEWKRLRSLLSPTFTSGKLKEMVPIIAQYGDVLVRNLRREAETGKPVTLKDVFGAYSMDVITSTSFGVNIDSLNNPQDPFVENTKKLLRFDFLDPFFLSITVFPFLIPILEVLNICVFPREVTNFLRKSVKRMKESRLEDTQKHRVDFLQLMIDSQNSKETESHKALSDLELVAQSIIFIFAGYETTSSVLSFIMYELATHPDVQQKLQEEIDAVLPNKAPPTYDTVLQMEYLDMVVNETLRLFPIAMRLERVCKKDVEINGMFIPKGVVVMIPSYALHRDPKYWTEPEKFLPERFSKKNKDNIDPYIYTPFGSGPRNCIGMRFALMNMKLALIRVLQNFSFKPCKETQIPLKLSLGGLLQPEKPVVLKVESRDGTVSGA
3',5'-cyclic-AMP phosphodiesterase 4B (Homo sapiens), sequence (Q07343 whole entry, looked up): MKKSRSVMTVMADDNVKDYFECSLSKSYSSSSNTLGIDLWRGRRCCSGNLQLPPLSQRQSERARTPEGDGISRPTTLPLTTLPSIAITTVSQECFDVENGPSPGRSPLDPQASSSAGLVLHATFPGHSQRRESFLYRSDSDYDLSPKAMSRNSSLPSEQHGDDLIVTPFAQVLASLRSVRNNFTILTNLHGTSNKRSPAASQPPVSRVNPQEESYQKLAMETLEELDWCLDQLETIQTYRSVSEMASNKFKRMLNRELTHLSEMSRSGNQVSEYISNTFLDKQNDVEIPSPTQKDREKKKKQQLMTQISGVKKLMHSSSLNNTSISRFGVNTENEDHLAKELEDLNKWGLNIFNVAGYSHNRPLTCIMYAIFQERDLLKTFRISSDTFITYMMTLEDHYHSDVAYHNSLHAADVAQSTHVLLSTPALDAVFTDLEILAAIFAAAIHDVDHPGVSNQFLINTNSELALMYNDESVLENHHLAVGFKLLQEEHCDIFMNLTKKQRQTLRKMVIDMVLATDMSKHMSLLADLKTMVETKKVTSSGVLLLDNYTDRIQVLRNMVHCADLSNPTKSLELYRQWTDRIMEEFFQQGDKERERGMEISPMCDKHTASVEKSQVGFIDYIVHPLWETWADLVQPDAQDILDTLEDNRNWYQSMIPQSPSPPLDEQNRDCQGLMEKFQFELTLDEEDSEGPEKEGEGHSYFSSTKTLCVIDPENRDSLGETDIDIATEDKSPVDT
Glucocorticoid receptor (Homo sapiens), sequence (P04150 whole entry, looked up, the tested form may be a part): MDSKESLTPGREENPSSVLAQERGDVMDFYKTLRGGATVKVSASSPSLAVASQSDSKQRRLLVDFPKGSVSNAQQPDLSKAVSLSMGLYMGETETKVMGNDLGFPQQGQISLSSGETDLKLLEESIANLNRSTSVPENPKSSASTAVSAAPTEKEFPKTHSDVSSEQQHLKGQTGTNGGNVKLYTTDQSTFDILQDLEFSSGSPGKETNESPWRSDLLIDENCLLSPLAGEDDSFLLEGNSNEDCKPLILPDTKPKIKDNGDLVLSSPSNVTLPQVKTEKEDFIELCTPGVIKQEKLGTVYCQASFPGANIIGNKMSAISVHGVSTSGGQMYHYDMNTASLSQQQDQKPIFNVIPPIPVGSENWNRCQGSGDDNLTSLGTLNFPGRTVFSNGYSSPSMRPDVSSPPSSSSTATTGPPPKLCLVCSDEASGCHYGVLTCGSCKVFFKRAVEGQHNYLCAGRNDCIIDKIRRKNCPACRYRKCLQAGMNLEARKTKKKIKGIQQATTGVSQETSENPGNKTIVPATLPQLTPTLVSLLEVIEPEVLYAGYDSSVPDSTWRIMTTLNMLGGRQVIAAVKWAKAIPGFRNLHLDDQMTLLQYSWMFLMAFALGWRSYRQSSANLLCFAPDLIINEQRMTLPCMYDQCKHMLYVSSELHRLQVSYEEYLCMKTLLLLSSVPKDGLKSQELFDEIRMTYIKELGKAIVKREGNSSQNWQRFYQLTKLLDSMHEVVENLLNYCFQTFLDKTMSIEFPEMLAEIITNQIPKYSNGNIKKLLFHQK

| SMILES | Potency [1] [µM] | activity change, negative = inhibition [2] | activity change, negative = inhibition [3] | activity, negative = inhibition [4] | Potency [5] [µM] | Potency [6] [µM] | Potency [7] | Potency [8] | outcome [9] | Potency [10] | Potency [11] | Potency [12] |
| --- | --- | --- | --- | --- | --- | --- | --- | --- | --- | --- | --- | --- |
| O=c1c(-c2cccc(Cl)c2)nc2cncnc2n1Cc1ccc(F)cc1 | > 11.4 | -7.68% | -0.975% | -5.55% | > 9.22 | > 46 | inactive | inactive | inactive |  |  |  |
| COc1ccc(-c2nc3cnc(OC)nc3n(Cc3cccc(OC)c3)c2=O)cc1 | > 11.4 | -4% | -10.2% | 27.2% | > 9.22 | > 46 | inactive | inactive | inactive | 2.51 µM (active) |  |  |
| O=C(c1cccc(F)c1)N1CCC2(CC1)CN(C(c1ccccc1)c1ccccc1)C2 | > 11.4 | 16.8% | -27.5% | -17.5% |  | > 46 | inactive |  | inactive |  | inactive |  |
| Cn1c(=O)c(-c2cc(F)cc(F)c2)nc2cnc(Oc3cccc(Cl)c3)nc21 | > 11.4 | -16% | -4.07% | 7.63% | > 9.22 | > 46 | inactive |  | inactive |  | inactive |  |
| COc1cccc(Cn2c(=O)c(-c3cccc(F)c3)nc3cncnc32)c1 | > 11.4 | -9.03% | -6.22% | -7.22% | > 9.22 | > 46 | inactive | inactive | inactive |  | inactive |  |
| COc1cccc(Cn2c(=O)c(-c3cc(F)cc(F)c3)nc3cnc(OC)nc32)c1 | > 11.4 | -16.9% | -18.1% | -4.81% | > 9.22 | > 46 | inactive |  | inactive |  | inactive |  |
| COCCn1c(=O)c(-c2ccc(Cl)cc2)nc2cnc(Oc3ccc(OC)cc3)nc21 | > 11.4 | -18.1% | -1.47% | -2.62% | > 9.22 | > 46 | inactive |  | inactive |  | inactive |  |
| Cc1nc2cnc(OCc3ccccc3)nc2n(CCC#N)c1=O | > 11.4 | 2.98% | -3.58% | -1.87% | > 9.22 | > 46 | inactive | inactive | inactive |  |  |  |
| O=c1c(-c2cccc(F)c2)nc2cncnc2n1Cc1ccccc1 | > 11.4 | -7.86% | -7.28% | -8.08% | > 9.22 | > 46 |  | inactive | inactive |  |  |  |
| O=c1c(-c2ccc(Cl)cc2)nc2cncnc2n1Cc1ccccc1 | > 11.4 | -10.4% | -17% | -3.39% | > 9.22 | > 46 | inactive | inactive | inactive |  | inactive |  |
| O=C(c1ccco1)N1CCC2(CCCN(c3ncccn3)C2)CC1 | > 11.4 | 3.88% | -1.96% | -7% |  | > 46 | inactive |  | inactive |  | inactive |  |
| COc1cccc(Cn2c(=O)c(-c3ccc(Cl)cc3)nc3cnc(N(C)C)nc32)c1 | > 11.4 | 122% [activator] (active) | 154% [activator] (active) | 215% [activator] (active) | > 9.22 | > 46 | inactive |  | inactive |  | inactive | 0.316 µM (active) |
| COc1ccc(C(=O)N2CCC3(CCN(C(=O)Nc4ccccc4)CC3)CC2)cc1 | > 11.4 | 0.785% | 6.48% | -6.61% |  | > 46 | inactive |  | inactive |  | inactive |  |
| COc1ccccc1CCn1c(=O)c(C)nc2cncnc21 | > 11.4 | -13.2% | 6.15% | -13.1% | > 9.22 | > 46 | inactive |  | inactive |  | inactive |  |
| COCCn1c(=O)c(-c2cc(F)cc(F)c2)nc2cnc(OCc3ccccc3)nc21 | > 11.4 | 8.07% | -6.33% | -6.5% | > 9.22 | > 46 | inactive |  | inactive |  | inactive |  |
| COc1ccc(C(=O)N2CCC3(CC2)CCN(c2cccc(-c4ccccc4)c2)CC3)cc1 | > 11.4 | 10.6% | -6.4% | -19% |  | > 46 | inactive |  | inactive |  | inactive |  |
